We go through 13 molecules from PubChem BioAssay.

Test [1] can be described thus: Her2 expression decrease, cell viability multiplex – SKBR3 breast tumor cells, AlphaScreen, ATP viability, primary screen (AID 461).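 For Her2 level: lower value means less Her2 protein in the cells.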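 For viability: percent of carrier control wells set as 100% viability.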 Conditions: SKBR3 Her2 protein level, 18-24 h, measured here: SKBR3 viability, ATP luminescence, at 10 µM. For orientation: In Alpha technology, singlet oxygen from a donor bead excites a nearby acceptor bead.
Test [2] has as its target Receptor tyrosine-protein kinase erbB-2 (Homo sapiens) (UniProt P04626). Described as above. Conditions: 18-24 h, at 10 µM, stronger effect = lower value.
Test [3] is described as follows: reduced viability of SK-BR-3 breast cancer cells – cell-based, 24 h, human, pilot screen (AID 572;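 active = viability at or below 10% of carrier control in both of two separate runs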;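 note: compound exposure lasted between 18 and 24 h rather than exactly 24 h; 100% = carrier-treated control wells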). The conditions noted are these: SK-BR-3 viability, CellTiter-Glo luminescence, at 10 µM, stronger effect = lower value. A general note: ATP-based viability assays read luminescence as a measure of living cells.
Test [4] is described as follows: HUVEC growth inhibition – cell-based, human, primary screen (AID 575;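 active = viability at or below 30% in both replicate assays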;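 note: 100% = median of untreated cell wells with 0.1% DMSO on each plate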). The conditions noted are these: HUVEC proliferation, CellTiter-Glo luminescence, 72 h; at 10 µM; stronger effect = lower value.
Test [5] is described as follows: H69AR cell proliferation blockers – human, duplicate replicates, primary screen (AID 580;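 active = viability at or under a set limit in both replicates, limit being median viability minus 3 SD, cut at about 48% in these data, passing the limit was not always enough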;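 note: 100% = mean luminescence of untreated wells and 0% = no signal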). The conditions noted are these: H69AR lung tumor cells viability, ATP luminescence, 72 h; at 10 µM; stronger effect = lower value.
A short description of test [6]: yeast transport mutant growth inhibition pilot in 384-well plates, post-Golgi transport modulator project (AID 636; in the data active = inhibition above about 31%). Conditions: absorbance 615 nm, about 18 h, stronger effect = higher value.
The nature of test [7]: growth suppression of yeast trafficking mutant, preliminary HTS, modulators of trafficking downstream of Golgi apparatus project, 1536-format plate, OD 615 nm (AID 637; in the data active = inhibition above about 30%). Conditions: yeast transport mutant growth, absorbance 615 nm, 18 h; stronger effect = higher value.
Test [8] in a line: MRP1 drug-resistance reversers in H69AR cells – cell-based, doxorubicin co-treatment, pilot screen (AID 601;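 active = viability loss from added drug above about 55%, and viability with drug at most 40%, in both replicates, limit read from the data, passing the limit was not always enough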). Conditions: CellTiter-Glo, 72 h, at 10 µM; for differential viability (reversal): stronger effect = higher value.
A short description of test [9]: S. cerevisiae growth inhibition in permissive medium (OD615), pilot counter-assay for S. cerevisiae lifespan shortening project, permissive growth control (AID 705;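 active = growth inhibition above 25% in both replicates, a cutoff set 3 SD above the mean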). Conditions: OD615, 24 h, at 10 µM, stronger effect = higher value.
The nature of test [10]: S. cerevisiae growth inhibition in restrictive medium, OD615, pilot screen, restrictive growth control, yeast lifespan reduction project (AID 706;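 active = growth inhibition above a set limit, 3 SD over mean compound inhibition, in both replicates, cut at about 43% in these data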;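 note: modified DeaD lifespan yeast strain shifted to restrictive glucose medium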). Conditions: OD615, 48 h, at 10 µM, stronger effect = higher value.
Test [11] can be described thus: doxorubicin toxicity protection in MRP-1 cells – H69AR cells, CellTiter-Glo, duplicate, MRP-1 activator project, pilot screen (AID 807;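 active = viability increase at or above a cutoff of the median across tested compounds plus 3 SD, cut at about 8.5% in these data, passing the limit was not always enough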;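 note: compound pretreatment 18-22 h then 72 h combined with doxorubicin; 0% = doxorubicin alone and 100% = vehicle without doxorubicin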). The conditions noted are these: H69AR viability with doxorubicin, CellTiter-Glo luminescence; at 10 µM; stronger effect = higher value.
Test [12] is described as follows: viability of HCT116 without oncogenic beta-catenin – human colon tumor cells, pilot screen (AID 823;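 active = cell viability at or below a set limit in both duplicate runs, the limit being the all-compound median minus 4 SD, cut at about 23% in these data, passing the limit was not always enough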;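 note: 0% = wells killed by 20 µM Hyamine and 100% = untreated DMSO cell wells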). Conditions: HCT116 beta-catenin knockout viability, CellTiter-Glo, 60 h; at 10 µM; stronger effect = lower value.
Test [13] is described as follows: viability of PTEN-null HCT116 cells – cell-based, HCT116 clonal line, CellTiter-Glo, pilot screen (AID 824;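 active = viability at or below 27.92% in each of two runs, the all-compound median minus 4 SD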;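 note: 0% = 20 µM Hyamine control and 100% = vehicle cell control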). Conditions: HCT116 PTEN-deleted viability, 60 h, at 10 µM, stronger effect = lower value.
A short description of test [14]: RAM pathway blockade in budding yeast – dse1pr::URA3 reporter, 5-FOA selection, pilot screen (AID 869;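 active = inhibition over a set limit, the all-compound mean plus 3 SD, in both replicate runs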;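 note: 0% = DMSO wells with no growth and 100% = 10 µM 1-NA-PP1 with full growth; RAM network block rescues cells from 5-FOA so hits raise OD615 growth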). Conditions: S. cerevisiae dse1pr::URA3 5-FOA growth, OD615, 2 d; at 10 µM; stronger effect = higher value; strain carries analog-sensitive mutant Cbk1 kinase.
Where [15] appears, read: H69AR cells + 2 uM doxorubicin, measured here: viability with 2 uM doxorubicin, stronger effect = lower value.
Where [16] appears, read: H69AR cells, compound alone cytotoxicity.

Each structure is given as a SMILES string. Inconclusive results are not listed. Calls of active or inactive are those of the source.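 Rule for the calls, unless noted: active = Her2 level under about 52% in both replicate screens, with viability over 70% of control (limit read from the data); inconclusive = Her2 under the limit in one screen only, or viability under 70%; inactive = Her2 level above the set limit.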

Chain of Receptor tyrosine-protein kinase erbB-2 (Homo sapiens) (P04626 whole entry, looked up): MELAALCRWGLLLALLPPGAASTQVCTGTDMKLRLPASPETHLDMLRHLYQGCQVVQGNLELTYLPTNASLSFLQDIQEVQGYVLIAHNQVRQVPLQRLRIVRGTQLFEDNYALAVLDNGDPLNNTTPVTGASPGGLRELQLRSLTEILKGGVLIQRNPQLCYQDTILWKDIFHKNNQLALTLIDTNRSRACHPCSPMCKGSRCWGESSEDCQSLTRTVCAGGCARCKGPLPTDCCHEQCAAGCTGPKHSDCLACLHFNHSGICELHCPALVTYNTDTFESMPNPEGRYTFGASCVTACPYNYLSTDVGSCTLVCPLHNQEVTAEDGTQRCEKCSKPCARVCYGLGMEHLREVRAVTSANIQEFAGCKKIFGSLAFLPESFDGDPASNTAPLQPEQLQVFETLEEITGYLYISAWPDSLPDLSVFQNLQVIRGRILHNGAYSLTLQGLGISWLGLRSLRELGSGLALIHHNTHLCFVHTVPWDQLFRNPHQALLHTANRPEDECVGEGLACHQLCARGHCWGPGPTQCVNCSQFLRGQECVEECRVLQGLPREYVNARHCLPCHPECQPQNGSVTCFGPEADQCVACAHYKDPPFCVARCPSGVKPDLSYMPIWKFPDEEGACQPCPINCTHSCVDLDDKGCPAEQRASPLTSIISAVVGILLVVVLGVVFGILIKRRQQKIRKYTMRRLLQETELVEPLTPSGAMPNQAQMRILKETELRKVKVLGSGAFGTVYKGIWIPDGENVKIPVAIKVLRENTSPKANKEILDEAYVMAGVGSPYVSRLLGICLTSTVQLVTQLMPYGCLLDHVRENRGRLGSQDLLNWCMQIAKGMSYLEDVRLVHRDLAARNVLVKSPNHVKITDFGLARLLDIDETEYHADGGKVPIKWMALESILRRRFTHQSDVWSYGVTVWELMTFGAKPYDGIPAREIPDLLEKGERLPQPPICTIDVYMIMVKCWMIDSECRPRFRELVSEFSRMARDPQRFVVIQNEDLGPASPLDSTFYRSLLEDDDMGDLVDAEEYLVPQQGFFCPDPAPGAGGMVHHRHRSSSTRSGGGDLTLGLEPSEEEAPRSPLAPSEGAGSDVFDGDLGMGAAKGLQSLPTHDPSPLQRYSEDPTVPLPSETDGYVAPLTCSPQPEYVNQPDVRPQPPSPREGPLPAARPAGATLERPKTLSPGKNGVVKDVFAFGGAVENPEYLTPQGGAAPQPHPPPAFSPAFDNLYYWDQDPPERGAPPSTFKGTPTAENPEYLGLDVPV

For orientation: viability means a read-out of living cells in per cent, often relative to untreated cells. The inhibition is the drop in the measured response relative to a control, in per cent. Consider `CCOC(=O)c1sc(NC(=O)CSc2nnc(-c3ccco3)n2CC)c(C(=O)OCC)c1C`, for which the viability in [1] was 101%; in [3], 101% (inactive); in test [4] it was 77.5% (inactive); in [5], 74.2% (inactive). Besides, the Her2 level in test [2] was 71% (inactive). Further, the figures for the inhibition in test [6] and in test [7] were -0.66% (inactive) and -0.32% (inactive), respectively.

As for `CC(=O)O[C@]1(C(C)=O)CC[C@H]2[C@@H]3C[C@H](C)C4=CC(=O)CC[C@]4(C)[C@H]3CC[C@@]21C`, the viability in [1] was 153%; in test [3], 153% (inactive); in test [4] it was 83.3% (inactive); in test [8] (setting [15]), 6.83%; in test [8] (setting [16]), 1.8%. In addition, the Her2 level in test [2] was 65% (inactive). Moreover, in [8] (H69AR cells + 2 uM doxorubicin), the differential viability (reversal) was -5.03% (inactive).

Take `OC(CN1CCN(c2ccccc2)CC1)c1ccc2c(c1)CCN2` (stereo not given): the viability was 87.5% in test [1]; 87.5% (inactive) in [3]; 95.3% (inactive) in test [4]; 69.5% (inactive) in [5]; 95.5% in test [8] (setting [15]); 69.5% in [8] (setting [16]). In addition, the viability was 83.9% (inactive) in test [12] and 84.4% (inactive) in [13]. Also, in test [2], the Her2 level was 110% (inactive). For the same molecule, the differential viability (reversal) in test [8] (H69AR cells + 2 uM doxorubicin) was -26% (inactive). In addition, the inhibition in test [6] is -2.4% (inactive); in [7], 3.33% (inactive); in test [14] it was 0.78% (inactive). The growth inhibition was -10.4% (inactive) in test [9] and -5.32% (inactive) in [10]. The viability increase in [11] is -6.11% (inactive).

On to `CN1CCc2c(sc3c2c(=O)n(-c2ccccc2)c2nnc(SCc4ccc(F)cc4)n32)C1`, for which the viability in [1] is 82%; in test [3], 82% (inactive); in [4] it was 109% (inactive); in test [5] it was 102% (inactive). Moreover, in [2], the Her2 level is 94.5% (inactive). Besides, the values for the inhibition in test [6] and in [7] were -1.95% (inactive) and 0.79% (inactive), respectively.

For `C=CCn1c(SCC(=O)Nc2cccc(OC)c2)nnc1-c1cccnc1`, the viability was 92.5% in test [1]; 92.5% (inactive) in test [3]; 87.2% (inactive) in [4]; 95.4% (inactive) in test [5]; 87.5% in test [8] (setting [15]); 95.4% in [8] (setting [16]). The viability in [12] was 99.6% (inactive); in test [13] it was 96.8% (inactive). The Her2 level in [2] was 95% (inactive). In test [8] (H69AR cells + 2 uM doxorubicin), the differential viability (reversal) was 7.9% (inactive). In addition, the inhibition was -6.4% (inactive) in [6], 3.33% (inactive) in [7] and 0.365% (inactive) in test [14]. Moreover, the growth inhibition in test [9] is -11.3% (inactive); in test [10] it was -8.35% (inactive). The viability increase in test [11] is -2.95% (inactive).

Consider `Clc1ccc(C2Nc3ccccc3-n3cccc32)cc1` (stereo not given), for which the viability in test [1] is 92%; in test [3] it was 92% (inactive); in test [4] it was 60.8% (inactive); in [5] it was 66.7% (inactive); in test [8] (setting [15]), 75.9%; in test [8] (setting [16]) it was 66.7%. Further, the viability in [12] is 82.8% (inactive); in test [13], 81.3% (inactive). Further, in [2], the Her2 level was 82% (inactive). Further, the differential viability (reversal) in [8] (H69AR cells + 2 uM doxorubicin) is -9.2% (inactive). In addition, the inhibition in [6] was -3.87% (inactive); in test [7] it was 7% (inactive); in [14], 3.41% (inactive). The growth inhibition in test [9] was -26% (inactive); in [10], -13.6% (inactive). The viability increase in [11] is -4.67% (inactive).

Consider `O=C(c1ccc(Br)o1)N1CCN(c2ccc3nnc(-c4ccccc4)n3n2)CC1`, for which the viability in [1] was 113%; in [3], 113% (inactive); in [4] it was 56.6% (inactive); in test [5] it was 75.8% (inactive); in test [8] (setting [15]), 37.1%; in test [8] (setting [16]), 75.8%. Further, the viability was 45% (inactive) in test [12] and 38.8% (inactive) in [13]. Further, the Her2 level in test [2] is 78% (inactive). For the same molecule, the differential viability (reversal) in [8] (H69AR cells + 2 uM doxorubicin) was 38.7% (inactive). The inhibition was 2.82% (inactive) in [6], -0.67% (inactive) in [7] and 1.29% (inactive) in test [14]. Besides, the growth inhibition in test [10] was 45.7% (active). The viability increase in [11] is -1.47% (inactive).

Regarding `CC[C@H]1OC(=O)C[C@@H](O)[C@H](C)[C@@H](O[C@@H]2O[C@H](C)C[C@H](N(C)C)[C@H]2O)[C@@H](CC=O)C[C@@H](C)C(=O)C=C[C@]2(C)O[C@H]2[C@@H]1C`, the viability was 162% in test [1]; 162% (inactive) in [3]; 53.5% (inactive) in test [4]; 45.8% in [8] (setting [15]); 39.1% in test [8] (setting [16]). Also, the Her2 level in [2] was 19.5% (active). Also, in [8] (H69AR cells + 2 uM doxorubicin), the differential viability (reversal) was -6.67% (inactive).

As to `Cc1cccc(OCC(=O)N2CCC(c3ccccc3)C2)c1` (stereo not given), the viability in test [1] is 104%; in [3] it was 104% (inactive); in [4], 98% (inactive); in test [5], 92.8% (inactive); in [8] (setting [15]), 90.9%; in test [8] (setting [16]), 92.8%. Besides, the viability in test [12] is 83% (inactive); in test [13], 83.7% (inactive). For the same molecule, the Her2 level in test [2] was 112% (inactive). Also, the differential viability (reversal) in [8] (H69AR cells + 2 uM doxorubicin) was 1.84% (inactive). In addition, the results for the inhibition in test [6], in test [7] and in [14] were -4.05% (inactive), -1.83% (inactive) and 0.225% (inactive), respectively. The growth inhibition is -17.9% (inactive) in test [9] and -6.05% (inactive) in test [10]. Moreover, the viability increase in test [11] was -0.58% (inactive).

For the molecule `CCN(c1ccc2c(c1)OCO2)S(=O)(=O)c1cc(Br)cc2c1N(C(=O)C1CC1)CC2`, the viability in test [1] is 131%; in [3], 131% (inactive); in [4] it was 89.6% (inactive); in test [5], 73.9% (inactive); in test [8] (setting [15]), 62%; in [8] (setting [16]) it was 73.9%. The viability in test [12] is 72.4% (inactive); in test [13] it was 72% (inactive). For the same molecule, the Her2 level in test [2] was 92.5% (inactive). Moreover, in test [8] (H69AR cells + 2 uM doxorubicin), the differential viability (reversal) was 11.9% (inactive). The inhibition in test [6] was -10% (inactive); in test [7], 3.17% (inactive); in [14] it was 3.91% (inactive). Also, the growth inhibition is -12.3% (inactive) in [9] and -14.7% (inactive) in test [10]. For the same molecule, in [11], the viability increase was -3.72% (inactive).

As to `O=C(CSc1nnc2scc(-c3ccccc3)n12)Nc1nsc(-c2ccccc2)n1`, the viability was 82.5% in test [1]; 82.5% (inactive) in test [3]; 70.3% (inactive) in test [4]; 75.2% in test [8] (setting [15]); 61.1% in test [8] (setting [16]). For the same molecule, the Her2 level in [2] was 78% (inactive). Besides, the differential viability (reversal) in test [8] (H69AR cells + 2 uM doxorubicin) was -14.1% (inactive). Moreover, the inhibition in test [6] was -6.53% (inactive); in test [7], 0.48% (inactive).

As to `COc1cccc(Cn2c(-c3nonc3N)nc3ccccc32)c1`, the viability was 93.5% in test [1]; 93.5% (inactive) in test [3]; 58.2% (inactive) in test [4]; 62.7% in test [8] (setting [15]); 16% in test [8] (setting [16]). For the same molecule, in test [2], the Her2 level was 82% (inactive). Besides, in test [8] (H69AR cells + 2 uM doxorubicin), the differential viability (reversal) is -46.7% (inactive). The results for the inhibition in test [6] and in [7] were -2.6% (inactive) and -2.06% (inactive), respectively.

As for `CCn1c(CNc2ccc(OC)cc2)nnc1SCC(=O)c1ccc(OC)cc1`, the viability in [1] is 110%; in test [3] it was 110% (inactive); in [4] it was 68.8% (inactive); in test [8] (setting [15]) it was 65.5%; in test [8] (setting [16]), 50.8%. In [2], the Her2 level is 91% (inactive). The differential viability (reversal) in [8] (H69AR cells + 2 uM doxorubicin) is -14.7% (inactive). Moreover, the inhibition in [6] is -3.64% (inactive); in test [7], 0.33% (inactive).
